Compounds with a hit are over-represented: about 12% of the library has one in this group of screens.
Arbovirus inh: blocks arbovirus infection; arbovirus infection cell-based antiviral screen; inhibition, % at 10 µM; 0.37% of 200,000 active; in the data active = inhibition above about 30%
CHOP inhibitor: blocks CHOP induction under ER stress; CHO-K1 CHOP-promoter luciferase, tunicamycin-induced, 15-18 h; inhibition, % at 10 µM; 3.8% of 220,000 active; AID 2732;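 active = compounds that reduced the stress-induced luciferase reporter signal by more than about 70% of percent inhibition, limit read from the data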;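 note: 0% = tunicamycin plus vehicle and 100% = wells without tunicamycin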
WT yeast gro inh: growth inhibition of WT yeast, mitochondrial fusion screen; inhibition, % at 10 µM; 2.1% of 190,000 active; mitochondrial fusion phenotypic screen, WT strain; in the data active = inhibition above about 58%; tested in S. cerevisiae
Lmaj promast: reduces viability of Leishmania major promastigotes; resazurin fluorescence viability; inhibition, % at 10 µM; 9% of 200,000 active; in the data active = inhibition above about 50%;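 note: promastigotes grown with compound for 44 hours at 28 °C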
Active calls of the source: *; . = not tested or not shown.

SMILES | Arbovirus inh | CHOP inhibitor | WT yeast gro inh | Lmaj promast
Cc1ccc(/C=C/C(=O)O)cc1S(=O)(=O)NCc1ccco1 | 3 | 17 | -29 | -7
CC(C)CCNC(=O)Cn1c(=O)oc2cc(S(=O)(=O)N3CCc4ccccc43)ccc21 | 30 | 38 | -3 | 99*
CC(C)(C)OC(=O)N[C@@H](Cc1ccccc1)[C@H](O)c1ccco1 | . | -3 | . | .
COCCNC(=O)CN(C)S(=O)(=O)c1ccc2c(c1)OCCO2 | 6 | 34 | -1 | 0
CSc1nc2ccc(NS(=O)(=O)c3ccccc3F)cc2s1 | 9 | 58 | 12 | 59*
CC(=O)NNC(=O)C(O)(c1ccccc1)c1ccccc1 | 4 | -5 | 15 | -4
C(/CCc1ccccc1)=N\Nc1nc2ccccc2[nH]1 | -24 | -6 | -1 | 67*
COc1ccc(S(=O)(=O)N2CCOCC2)cc1NC(=O)COc1cccnc1[N+](=O)[O-] | 2 | 6 | -13 | 13
CC(C)Oc1ccc(C(CC(=O)N(C)CCC#N)c2ccc(F)cc2)cc1 (configuration not stated) | -1 | 4 | -6 | 53*
COc1ccc(CN2CCCC(C(=O)c3ccc(SC)cc3)C2)cc1Cn1cccn1 (configuration not stated) | -1 | 17 | 31 | 90*
CN(C)CCNS(=O)(=O)c1ccc(N2CCN(c3ccc(F)cc3)CC2)c([N+](=O)[O-])c1 | -41 | 15 | 27 | 98*
COc1ccc(/C=N/n2c(SC)nnc2-c2ccccc2)c(OC)c1OC | 12 | . | 17 | 21
COc1cccc(/C=N/NC(=O)Cn2nc([N+](=O)[O-])cc2C)c1 | . | 12 | . | .
O=C(Nc1ccccc1N1CCOCC1)c1ccccc1NS(=O)(=O)c1ccc(F)c(F)c1 | 2 | -8 | 12 | 2
O=C(NCc1ccccc1)/C(=C/c1ccc(OC(F)F)cc1)c1ccccc1 | -13 | 32 | 63* | 46
CCc1cccc(OCCCCNCCCOC)c1 | -8 | 27 | 7 | 99*
CCSc1nnc(NC(=O)c2ccc(C)o2)s1 | -3 | -2 | -1 | -1
CCc1ccc2[nH]c3nc(SCC(=O)NNC(=O)c4ccc(C(C)(C)C)cc4)nnc3c2c1 | -14 | 89* | 3 | -6
CCCOc1ccc(C(O)C(CN2CCOCC2)c2ccccc2)cc1 (configuration not stated) | 11 | 36 | -10 | 89*
CCN(CC)S(=O)(=O)c1ccc(NC(=O)C2CCCN(C(=O)c3ccc(Cl)cc3)C2)cc1 (configuration not stated) | 13 | 36 | -9 | 97*
Clc1ccc(CSc2ncn(-c3ccccc3)n2)cc1 | -12 | -18 | 34 | 5
CC(C)(C)C(=O)CSc1nnc(Nc2ccccc2)s1 | 0 | -3 | 3 | 9
O=C(/C=C/c1ccccc1)c1ccc(NC2=NCCCS2)cc1 | -34 | -103 | 57 | 100*
Cc1ccccc1OCC(O)Cn1c(=N)n(Cc2ccccc2)c2ccccc21 (configuration not stated) | . | 32 | . | .
CCN1CCC2(CC1)Oc1c(OC)cccc1C1CC(c3cccnc3)=NN12 (configuration not stated) | . | 4 | . | .
SMILES | Arbovirus inh | CHOP inhibitor | WT yeast gro inh | Lmaj promast
CCOCCCNC(=O)C(NC(=O)c1ccc(NC(C)=O)cc1)c1ccc(OC)cc1 (configuration not stated) | 5 | 40 | 22 | -5
Cc1nnc(NN2CCOCC2)[nH]c1=O | -3 | 9 | 8 | -2
Cc1ccc(S(=O)(=O)CCC(=O)c2ccc(O)cc2O)cc1 | -47 | -14 | 46 | 100*
COc1ccc(/C=C(/C(=O)Nc2ccccc2C(=O)NC(C)C)c2ccccc2)cc1 | -8 | 74* | 24 | 31
O=S(=O)(Nc1ncccn1)c1ccc(NC(=S)Nc2cccc(Cl)c2)cc1 | . | 17 | . | .
OCCN=C1CCCc2c1[nH]c1ccc(Br)cc21 | 8 | 72* | 5 | -5
CCOc1cccc(C(=O)Nc2ccc3oc(Cc4ccc(Cl)cc4)nc3c2)c1 | -21 | 52 | 59* | 5
CCSc1nnc(CSc2ncccn2)n1C | 5 | 14 | 0 | 1
Cc1ccc(/C=C/C(=O)c2c(C)nc3ccccn23)cc1 | 13 | -60 | 9 | 28
O=C(Nc1ccc(NC(=S)NC(=O)c2ccccc2Cl)cc1)c1cccc(Cl)c1 | . | . | . | 37
COc1cc(CNCc2ccccn2)ccc1OCc1ccccc1Cl | 7 | 26 | -3 | 94*
N#CC1=C(N)OC2=C(C(=O)CC(c3ccccc3)C2)C1c1ccoc1 (configuration not stated) | 7 | -25 | -9 | -4
CN1CCN(c2nc(-c3ccc(Cl)s3)cs2)CC1 | -2 | -31 | 12 | 85*
Cc1ccc(NC(=O)c2csc(-c3ccccc3)c2C)cc1 | 2 | 100* | 16 | -3
C=CCOC(=O)C1=C[C@H](C2CC2)[C@@H](CCCO)[C@H](OCC)O1 | 0 | 14 | -11 | -9
COC(=O)c1sccc1NC(=O)c1cc(-c2cc(C)ccc2C)nc2ccccc12 | -5 | 93* | 1 | 10
CCOCCCNCc1cccc(OC)c1 | 2 | -3 | -1 | 82*
O=C(N/C(=C/C=C/c1ccccc1)C(=O)N1CCCCC1)c1ccc([N+](=O)[O-])cc1 | 16 | 38 | 13 | 61*
Cc1ccc(-c2nc(-c3cccnc3)sc2CC(=O)Nc2ccc3nc(C)sc3c2)cc1 | -17 | -2 | 2 | 33
Cc1ccc(S(=O)(=O)Nc2cc(Cl)c(O)cc2C)cc1 | -4 | 9 | -16 | -1
O=c1cc(O)c2c(=O)n(C3CCCCC3)c3ccccc3c2o1 | 6 | 72* | 7 | 13
CCN1CCN(c2ncnc3c2sc(=S)n3-c2ccccc2)CC1 | 0 | 42 | 22 | 52*
COc1cc([N+](=O)[O-])ccc1NC(=O)Cc1ccc(F)cc1 | 2 | -5 | 7 | -1
O=C(Nn1cnc2ccccc2c1=O)c1ccc([N+](=O)[O-])cc1 | 3 | 35 | 12 | -1
CC[n+]1c(/C=C2\C=C(C)CC(C)(C)C2)sc2ccccc21 | 9 | 69 | 14 | 100*
SMILES | Arbovirus inh | CHOP inhibitor | WT yeast gro inh | Lmaj promast
O=C(CSc1nnc(-c2ccccc2)n1C1CCCCC1)N1CCCC1 | 2 | 19 | 7 | -6
Clc1ccc(CNCCC2=CCCCC2)cc1 | -2 | 36 | -16 | 90*
CCCCNCCOCCOc1ccccc1-c1ccccc1 | -14 | 11 | 10 | 92*
COc1ccc(NC(=S)N2CCN(C/C=C/c3ccccc3)CC2)c(OC)c1 | -5 | 12 | 15 | 42
Cc1onc(-c2ccccc2)c1C(=O)N/N=C/c1ccc([N+](=O)[O-])s1 | -26 | -10 | 7 | 100*
N#C/C(=N\Nc1cccc(C(F)(F)F)c1)C(=O)c1ccsc1 | . | 7 | . | .
CCCCCC(=O)Nc1nc(C)c(-c2csc(Nc3ccccc3OC)n2)s1 | -10 | 62 | 49 | 73*
